Source: PubChem (National Center for Advancing Translational Sciences (NCATS))
Sampled rows, rich in hits. Any-hit rate of the full collection: about 2.9%.
D3 ag: activates the human D3 dopamine receptor; actives 0.58% (n = 410,000); max activation, %; D3R DiscoveRx beta-arrestin cells, luminescence, 90 min; P35462; in the data active = max activation above about 30%; note: 0% is about no effect
Target sequence (P35462 whole entry, looked up): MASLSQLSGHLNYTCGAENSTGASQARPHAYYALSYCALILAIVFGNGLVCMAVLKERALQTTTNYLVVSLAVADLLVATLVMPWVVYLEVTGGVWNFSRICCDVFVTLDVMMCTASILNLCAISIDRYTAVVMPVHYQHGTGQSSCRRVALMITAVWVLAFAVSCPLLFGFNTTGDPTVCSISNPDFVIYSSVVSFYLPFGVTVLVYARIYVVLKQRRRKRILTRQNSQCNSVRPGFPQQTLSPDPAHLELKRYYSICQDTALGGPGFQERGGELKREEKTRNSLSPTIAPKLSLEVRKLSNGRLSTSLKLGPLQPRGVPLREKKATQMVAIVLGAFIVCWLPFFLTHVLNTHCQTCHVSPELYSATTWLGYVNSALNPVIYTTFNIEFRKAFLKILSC
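Agonist mode: compounds and dopamine controls were applied to plated cells for 90 min at 37 degrees C after an overnight attachment at 1500 cells/well. Luminescent read-out followed 30 - 60 minutes at room temperature with DiscoveRx detection reagent.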
DRD3 antagonist: D3 dopamine receptor (human) antagonism; P35462; max response, negative = inhibition, %; D3R cells, DiscoveRx beta-arrestin luminescence, antagonist mode; stronger effect = lower value; actives 2.5% (n = 360,000); in the data active = max response below about -50%; inconclusive = no clear call, values can overlap the other calls; note: % is set by controls: 0 for no effect and ±100 for the full control effect
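Cells expressing the human receptor were seeded at 1500 cells/well, incubated overnight at 37 degrees C in 5% CO2, then exposed to library compounds with dopamine controls for 90 minutes at 37 degrees C before luminescent detection.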
TRPML1 inh: human mucolipin-1 channel inhibition | TRPML1-inducible cells, Ca2+ dye fluorescence, FDSS; stronger effect = lower value; inhibition of EC80 agonist-evoked calcium signal | activity change, negative = inhibition, % (no concentration beside the values) | actives 0.02% (n = 390,000) | AID 624415; in the data active = activity change below about -50%; inconclusive = between about -30% and that limit;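 note: stimulus is agonist 54-4 at its EC80 concentration; % is set by controls: 0 for no effect and ±100 for the full control effect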
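Tet-induced TRPML1-DL cells loaded with Ca8 no-wash calcium dye were read kinetically on FDSS. Compound addition was followed by EC80 agonist 54-4 (4 uM final); inhibition was read over 110 s.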
TRPML1 ag: agonists of human TRPML1 channel; actives 0.12% (n = 410,000); AID 624414; TRPML1-expressing cells, Ca2+ dye fluorescence, FDSS; activation, % (test concentration not listed); in the data active = activation above about 50%; inconclusive = mostly about 30% to 49%; note: 0% is about no effect
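Tetracycline-induced TRPML1-DL cells are seeded and incubated overnight before loading with a no-wash Ca2+ dye and quencher. Agonist activity is taken from the 110 s fluorescence read following compound pin-transfer on an FDSS, before EC80 54-4 challenge.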
* hit, by the source's call.

CSc1ccc(CN2CCC(C)(Oc3ccc(C(C)=O)cc3)C2)cc1 (stereo not given) was read as D3 ag -8.6, DRD3 antagonist -69.2* and TRPML1 ag -0.5.
OCC[C@@H]1C[C@H](O)[C@@H](O)[C@]2(OCc3ccc(CO)cc32)O1 was read as D3 ag -14.5, DRD3 antagonist -63.6* and TRPML1 ag 0.0.
`COc1cccc2c1C(=O)c1c(O)c3c(c(O)c1C2=O)C[C@@](O)(C(C)=O)C[C@@H]3O[C@H]1C[C@H](N)[C@H](O)[C@H](C)O1` gave D3 ag -58.6, DRD3 antagonist -78.1*, TRPML1 inh -9.4 and TRPML1 ag 12.3.
COc1cc(/C=c2\sc3n(c2=O)C(c2ccccc2)C(c2ccccc2)=NN=3)ccc1O (stereo not given) was read as D3 ag -8.9, DRD3 antagonist -76.1*, TRPML1 inh -6.0 and TRPML1 ag 2.1.
For Cc1nc(N2CCN(c3ccccn3)CC2)c2c(C)c(C(=O)Nc3ccc(F)cc3Cl)sc2n1 the results were D3 ag 1.4, DRD3 antagonist 23.8, TRPML1 inh -19.8 and TRPML1 ag 96.6*.
For CC(C)OCCCNC(=O)c1ccc(CN2CCc3ccccc3C2)cc1 the results were D3 ag -20.1, DRD3 antagonist -66.6*, TRPML1 inh -8.3 and TRPML1 ag -0.4.
`C[C@H](CO)N1C[C@H](C)[C@@H](CN(C)C(=O)Nc2ccc(C(F)(F)F)cc2)Oc2ccc(NC(=O)NC3CCCCC3)cc2C1=O` gave D3 ag 6.0, DRD3 antagonist 30.5, TRPML1 inh 2.4 and TRPML1 ag -0.2.
Screening COc1ccc(-c2sc(Nc3ccccc3)n[n+]2-c2ccc(F)cc2)cc1Br returned D3 ag -10.9, DRD3 antagonist -2.5, TRPML1 inh 48.3 and TRPML1 ag 1.2.
`CCCS(=O)(=O)c1nc(S(=O)(=O)c2ccc(C)cc2)c(N2CCCCC2)s1` gave D3 ag -1.6, DRD3 antagonist 1.7, TRPML1 inh 0.2 and TRPML1 ag -0.9.
`O=C(C1CCCN(S(=O)(=O)c2cccc3nonc23)C1)N1CCN(c2ccccc2Cl)CC1` (stereo not given) gave D3 ag 4.6, DRD3 antagonist -8.5, TRPML1 inh 12.9 and TRPML1 ag 0.6.
Screening O=C(CN1CCN(c2ccccn2)CC1)N1c2ccccc2CCc2ccccc21 returned D3 ag 0.9, DRD3 antagonist -53.7*, TRPML1 inh 9.8 and TRPML1 ag 0.3.
`O=C(CCOc1ccccc1)N1CCN(c2ccc(O)cc2)CC1` gave D3 ag 10.9, DRD3 antagonist 2.1, TRPML1 inh -16.2 and TRPML1 ag 0.2.
Cc1ccc(CC(=O)NC2CCN(Cc3ccccc3)CC2)cc1 was read as D3 ag -9.6, DRD3 antagonist -55.1*, TRPML1 inh -0.4 and TRPML1 ag -0.3.
`O=C(Nc1ccccc1N1CCCCC1)C1CCN(C(=O)c2ccc(Cl)cc2)CC1` gave D3 ag -7.5, DRD3 antagonist -59.1*, TRPML1 inh 22.4 and TRPML1 ag 2.3.
O=C(CCOc1ccccc1)Nc1ccnn1C1CCN(CCc2ccccc2)CC1 was read as D3 ag -17.6, DRD3 antagonist -52.2*, TRPML1 inh -5.6 and TRPML1 ag -0.2.
Screening Cc1ccc(NC(=O)NNC(=O)C2CC(c3cccnc3)=NO2)cc1 (stereo not given) returned D3 ag -10.8, DRD3 antagonist -61.6*, TRPML1 inh 0.1 and TRPML1 ag -0.6.
For COc1ccc(NC(=O)C2CCCN(C(=O)Nc3ccc(OC)cc3)C2)cc1 (stereo not given) the results were D3 ag -6.1, DRD3 antagonist -22.7, TRPML1 inh -6.0 and TRPML1 ag -0.5.
O/N=C(/CI)c1ccc2ccccc2c1 was read as TRPML1 ag -0.3.
For O=C1NC[C@H](CCCCN2CCN(Cc3ccccc3)C(=O)C2=O)N(CCC2CCCCC2)C1=O the results were D3 ag 32.7*, DRD3 antagonist -26.8 and TRPML1 ag -0.3.
COc1ccc(S(=O)(=O)c2c(Nc3cccc(C)c3C)sc(C(=O)c3ccccc3)c2N)cc1 was read as D3 ag -6.2, TRPML1 inh 27.2 and TRPML1 ag 2.8.
`Cc1nnc(SCC(=O)N2CCCCCC2)n(N)c1=O` gave D3 ag -3.4, DRD3 antagonist 4.2, TRPML1 inh -6.5 and TRPML1 ag 0.3.
Screening OCC(S)CS (stereo not given) returned D3 ag -8.0.
Screening Cc1ccc(C)c(N2CCN(C(=O)c3cc(S(=O)(=O)N4CCCC4)c[nH]3)CC2)c1 returned D3 ag -18.0, TRPML1 inh -12.7 and TRPML1 ag 1.1.
CCCCN(CC)CCNC(=O)c1cc2c(-c3ccccc3F)nn(C)c2s1 was read as D3 ag -15.0 and DRD3 antagonist -61.2*.
CCN(c1ccccc1)S(=O)(=O)c1ccc(Cl)c(NC(=O)CNCc2ccccc2OC)c1 was read as D3 ag -34.0, DRD3 antagonist -65.7*, TRPML1 inh 24.6 and TRPML1 ag 0.3.
O=c1cc(CSc2ccccc2)[nH]c(=S)[nH]1 was read as D3 ag -8.9, DRD3 antagonist -95.2*, TRPML1 inh 0.0 and TRPML1 ag -1.3.
COc1ccc(-c2csc(N3CCN(c4cc(C)nc5ccccc45)CC3)n2)cc1OC was read as D3 ag 31.6*, DRD3 antagonist 76.3, TRPML1 inh 7.9 and TRPML1 ag 1.6.
CCCOc1ccc(Cc2nn3c(=O)/c(=C/c4ccco4)sc3nc2=O)cc1 was read as D3 ag -0.6, DRD3 antagonist -24.9, TRPML1 inh 0.1 and TRPML1 ag 50.4*.
CCCC[n+]1c2ccccc2cc2ccccc21 was read as D3 ag 1.7, DRD3 antagonist -93.7*, TRPML1 inh 4.2 and TRPML1 ag 1.6.
Screening O=C(Cc1cccc2ccccc12)N/N=C/c1ccc2cccc(O)c2n1 returned D3 ag -26.4, DRD3 antagonist -56.5*, TRPML1 inh -6.1 and TRPML1 ag 2.7.
CCCCCCSc1cc(-c2nc3ccc(C)cn3c2NCCCC)ccc1OC was read as D3 ag 70.9*, DRD3 antagonist 131.9, TRPML1 inh 16.8 and TRPML1 ag -0.6.
`Cc1cc(NS(=O)(=O)c2ccc(NC(=O)Nc3cccc(Cl)c3)cc2)no1` gave D3 ag 3.5, DRD3 antagonist -55.4*, TRPML1 inh -16.7 and TRPML1 ag 0.0.
Cc1cccc(NC(=S)NCc2cccn2C)c1 was read as D3 ag 4.1, DRD3 antagonist -13.0, TRPML1 inh 11.8 and TRPML1 ag -0.8.
COc1ccccc1N=c1oc2c(OC)cccc2cc1C(=O)NCc1ccco1 was read as D3 ag 6.2, DRD3 antagonist 47.2, TRPML1 inh -4.0 and TRPML1 ag -1.4.
`Cn1c(=O)c2sccc2n2c(CCCC(=O)Nc3ccc(Oc4ccc(Cl)cc4)cc3)nnc12` gave D3 ag 10.5, TRPML1 inh 5.1 and TRPML1 ag 0.3.
For COC(=O)c1ccc(NC(=O)c2cccc(OC)c2)cc1 the results were D3 ag -1.7, DRD3 antagonist 19.8, TRPML1 inh 4.5 and TRPML1 ag 0.4.
COc1ccc(-c2cn3cccnc3n2)cc1NC(=O)COc1ccccc1 was read as D3 ag 7.5, TRPML1 inh -2.5 and TRPML1 ag 2.9.
